From PubChem BioAssay (Tox21)
Where “and” joins values, the source holds several entries; their conditions need not be identical. Equal entries are not always repeated. Results filed as inconclusive are left out. Where a call stands in place of a potency, no number is given. Calls of active or inactive are those of the source. Calls come from the whole dose curve; as a rule, active = well fitted cell-killing curve with a large enough effect in the repeat runs; inconclusive = weak or mixed curves; inactive = no such curve, though single readings can be large or run the other way.

Assay: qHTS assay for identifying genotoxic compounds that show differential cytotoxicity against isogenic chicken DT40 cell lines with known DNA damage response pathways - Rad54/Ku70 mutant cell line (AID 743015); note: nearly all actives have a fitted effect of over 60% in size
Details: DT40 Rad54/Ku70 mutant viability, CellTiter-Glo, 40 h; series mostly up to 66.8 µM; activity change, negative = cytotoxicity: at the top concentration
Text: National Center for Advancing Translational Sciences [NCATS]
NIH Chemical Genomics Center [NCGC]
U.S. Environmental Protection Agency [EPA]
National Institutes of Environmental Health Sciences [NIEHS]
National Toxicology Program [NTP]
U.S. Food and Drug Administration [FDA]
DNA repair pathways play a critical role in cellular homeostasis by repairing DNA damage induced by endogenous processes and xenobiotics. Isogenic chicken DT40 cell lines deficient in different DNA repair pathways can be used to identify genotoxic compounds and aid in characterizing the nature of the DNA damage induced. Two DNA repair-deficient cell lines with disrupted genes, Rad54/Ku70 or Rev3, were used to screen the Tox21 10K compound library. Possible genotoxicity was based on the presence of a significant increase in cytotoxicity in one or more of the DNA repair-deficient cell lines compared to that observed in the parental DNA repair-proficient cell line. CellTiter Glo viability assay (Promega, Madison, WI) was used to measure cell viability in these cells after compound treatment. This assay includes the data from the Rad54/Ku70 mutant cell line.
Tox21 Assay Protocol Summary:
300 DT40 mutant cells in 5 uL/well were dispensed into white, solid-bottom 1536-well plates using a Multidrop Combi (ThermoFisher Scientific, Waltham, MA) dispenser. After the assay plates were incubated at 37 C/5% CO2 for approximately 0.5 hour, 23 nL of compounds dissolved in DMSO, positive controls or DMSO only was transferred into the assay plate by a pintool work station (Kalypsys, San Diego, CA). The assay plates were incubated at 37 C/5% CO2 for 40 hours. After 5 uL per well of CellTiter-Glo reagent was added into each well of the assay plates, the plates were incubated for 30 min at room temperature and the luminescence intensity of the plates was measured using a ViewLux (PerkinElmer, Shelton, CT) plate reader.
Potency is the fitted concentration of half-maximal effect.

Structure (SMILES)	Potency	activity change, negative = cytotoxicity
O=c1ccc(=O)[nH][nH]1	inactive	
O=[N+]([O-])c1ccc(Oc2ccc(Cl)cc2Cl)cc1	61.1 µM (active)	
CCCCOC(=O)c1ccccc1C(=O)OCCCC		-7.35% (inactive)
CC(NC(C)(C)C)C(=O)c1cccc(Cl)c1 (stereo not given)		4.49% (inactive)
CC(Oc1ccc(Cl)cc1Cl)C(=O)O (stereo not given)	inactive	
c1ccc2c(c1)Oc1ccccc1O2	inactive	
CC1C=[C-]C=C1.[C-]#[O+].[C-]#[O+].[C-]#[O+].[Mn]		-15.3% (inactive)
Clc1ccccc1Cl	inactive	
Cc1cc(-c2cc(C)c(N)c(C)c2)cc(C)c1N		-7.65% (inactive)
OC(O)C(Cl)(Cl)Cl	inactive	
CC(C)C#N	inactive	
CN(C)N=O	inactive	
O=[N+]([O-])c1ccccc1	inactive	
CC(C)(C)OOC(C)(C)C	inactive	
BrCCBr	inactive	
CCC12COCN1COC2	inactive	
c1ccc(-c2ccccc2)cc1	inactive	
O=c1n(Cl)c(=O)n(Cl)c(=O)n1Cl	inactive	
O=c1[nH]c2ccccc2c(=O)o1	inactive	
CC(Br)C(=O)O (stereo not given)	inactive	

Structure (SMILES)	Potency	activity change, negative = cytotoxicity
C[C@]12CC[C@H]3[C@@H](CC[C@@]45O[C@@H]4C(O)=C(C#N)C[C@]35C)[C@@H]1CC[C@@H]2O	30.6 µM (active)	
CCCC1COC(Cn2cncn2)(c2ccc(Cl)cc2Cl)O1 (stereo not given)	55.5 µM (active) and 17.2 µM (active)	
CC(C)N1C(=O)c2ccccc2NS1(=O)=O	inactive	
ClCCBr	inactive	
NCC(O)c1ccc(O)cc1 (stereo not given)	inactive	
CC(C)C1(C)N=C(c2nc3ccccc3cc2C(=O)O)NC1=O (stereo not given)	inactive	
CCCCCCCCCl	inactive	
CCCCN(CCCC)SN(C)C(=O)Oc1cccc2c1OC(C)(C)C2	30.6 µM (active)	
C=CCO	inactive	
CN(C)CCO	inactive	
CN=C=S	inactive	
OCCN(CCO)CCO	inactive	
O=[N+]([O-])c1ccc([As](=O)(O)O)cc1	inactive	
C1CN2CCN1CC2	inactive	
O=S(=O)(c1ccc(O)cc1)c1ccc(O)cc1	inactive	
c1ccc2c(c1)oc1ccccc12	inactive	
COC(=O)NS(=O)(=O)c1ccc(N)cc1	inactive	
c1ccc(OP(Oc2ccccc2)Oc2ccccc2)cc1	inactive	
ClCc1cccnc1	inactive	
CC(C)(C)OOC(=O)c1ccccc1	inactive	
